Measured values from PubChem BioAssay (Tox21).
Results filed as inconclusive are left out. Unmarked numbers belong to inactive results. Activity calls are given as the source filed them. Calls follow the shape of the dose curve; as a rule, active = well fitted curve in the direction sought with a large enough effect in the repeat runs; inconclusive = weak or mixed curves; inactive = no such curve, though single readings can be large; an effect the other way counts as inactive or inconclusive.

test: qHTS RealTime-Glo MT Cell Viability Assay in HEK293 cells - 8 hour (AID 1224887); settings: RealTime-Glo luminescence; series mostly up to 76.8 µM; activity change, negative = cytotoxicity: at the top concentration; also: nearly all actives have a fitted effect of over 50% in size; as to activity change, negative = cytotoxicity: top concentration of the series differs between compounds
Method in brief: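 qHTS format; HEK293 cells with NanoLuc/prosubstrate reagent, 37 C/5% CO2 for 5 h pre-dosing; compounds 23 nL in DMSO; luminescence at each time point reflects viable cells.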
% is scaled to controls: 0 for no effect and ±100 for the full control effect; potency is read from the fitted curve at half-maximal effect.

Structure (SMILES)	activity change, negative = cytotoxicity	Potency
CS(=O)(=O)c1cc(C(F)(F)F)ccc1C(=O)c1cnoc1C1CC1	1.35%	–
C[C@]1(O)CC[C@H]2[C@@H]3CCC4=CC(=O)CC[C@]4(C)[C@@]3(F)[C@@H](O)C[C@@]21C	-10.1%	–
O=C(Oc1ccc(Br)cc1)N1CCN2CCC1CC2	1.88%	–
COc1cc2c(cc1OC)[C@@]13CCN4CC5=CCO[C@H]6CC(=O)N2[C@H]1[C@H]6[C@H]5C[C@H]43	-15.5%	–
CCCCCCBr	9.92%	–
CCN(CC)C(C)C(=O)c1ccccc1 (configuration not stated)	6.9% [at 35.3 µM]	–
O=NN1CCCCC1	-8.05%	–
CN(N=O)C(N)=O	-4.07%	–
OCCSCSCCO	5.61%	–
CCCCOC(=O)[C@@H](C)Oc1ccc(Oc2ccc(C#N)cc2F)cc1	–	12.2 µM (active)

test: A CellTox Green Cytotoxicity Assay to monitor cytotoxicity in HEK293 cells - 16 hour (AID 1224888); settings: CellTox Green fluorescence; series mostly up to 76.8 µM; activity change: at the top concentration; also: nearly all actives have a fitted effect of over 35% in size
Method in brief: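 Each value comes from one timepoint of a single continuous run in which HEK293 cells with CellTox Green were exposed to compound for up to 40 h at 37 C, dye fluorescence rising with cell death.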

Structure (SMILES)	activity change	Potency
BrCCCCCCBr	-2.31%	–
Nc1cnn(-c2ccccc2)c(=O)c1Cl	-9.87%	–
Nc1cc2c3c(c1)C(c1ccccc1)=N[C@@H](NC(=O)c1cccnc1)C(=O)N3CC2	-14.1%	–
O=[N+]([O-])c1cc(Cl)c(Cl)c(Cl)c1	–	21.7 µM (active)
CCCSC(=O)N(CCC)CCC	4.62%	–
Cc1cc(C)c(C(=O)P(=O)(C(=O)c2c(C)cc(C)cc2C)c2ccccc2)c(C)c1	-5.02%	–
Cc1coc2c1CCC(C)C2 (configuration not stated)	-0.134%	–
CC(N)=S	-1.83%	–
CCN(CC)CCOC(=O)C(C)(c1ccccc1)c1ccccc1	3.15% [at 35.3 µM, stronger effect = higher value]	–
O=C1c2ccccc2C(=O)c2ccccc21	5.38% [at 15.8 µM, stronger effect = higher value]	–
CCC(=O)C(CCN(C)C)(c1ccccc1)c1ccccc1	6.23% [at 35.3 µM, stronger effect = higher value]	–
c1cc2c(c(N3CCNCC3)c1)OCCO2	-4.06% [at 35.3 µM, stronger effect = higher value]	–
CCCSC(=O)Cl	2.07%	–
CCOC(=O)NC(=S)Nc1ccccc1NC(=S)NC(=O)OCC	1.92%	–
ClC(Cl)Br	3.33%	–
C(CCOCC1CO1)COCC1CO1 (configuration not stated)	-0.0163%	–

Structure (SMILES)	activity change	Potency
OC(c1ccccc1)(c1ccccc1)C1CCNCC1	1.12% [at 35.3 µM, stronger effect = higher value]	–
CCN(CC)C(=O)[C@@H]1C=C2c3cccc4[nH]cc(c34)C[C@H]2N(C)C1	9.66% [at 200 µM, stronger effect = higher value]	–
NC(=S)C(N)=S	1.78%	–
CNC(=O)O/N=C(\C)SC	-1.93%	–
N#CCBr	-0.435%	–
CCCCCCI	13.8%	–
CC(CC(C#N)(c1ccccc1)c1ccccc1)N(C)C (configuration not stated)	16.9%	–
C[C@]1(O)CC[C@H]2[C@@H]3CCC4=CC(=O)CC[C@]4(C)[C@@]3(F)[C@@H](O)C[C@@]21C	3.79%	–
O=C(Oc1ccc(Br)cc1)N1CCN2CCC1CC2	-12.6%	–
COc1cc2c(cc1OC)[C@@]13CCN4CC5=CCO[C@H]6CC(=O)N2[C@H]1[C@H]6[C@H]5C[C@H]43	0.356%	–
CCCCCCBr	-4.37%	–
CCN(CC)C(C)C(=O)c1ccccc1 (configuration not stated)	1.74% [at 35.3 µM, stronger effect = higher value]	–
O=NN1CCCCC1	-4.77%	–
CN(N=O)C(N)=O	-10.5%	–
OCCSCSCCO	-1.79%	–
CCCCOC(=O)[C@@H](C)Oc1ccc(Oc2ccc(C#N)cc2F)cc1	-11.2%	–
